From PMC7862700, “An all-to-all approach to the identification of sequence-specific readers for epigenetic DNA modifications on cytosine”

Experiments:
Assay in all cases: DAPPL (digital affinity profiling via proximity ligation, sequencing); 10 mM Tris-HCl pH 7.5, 50 mM NaCl, 1 mM DTT, 4% glycerol, room temperature, 30 min; GST-TFs on glutathione beads, 16-mer random dsDNA library, 0.1% formaldehyde crosslink after washing; high values mean tight binding
Conditions in all cases: protein: recombinant; tags: N-terminal GST; dsDNA, one strand shown
FLI1 = molecular target: T1, FLI1 (Homo sapiens, UniProt Q01543 1-452)
T1 sequence: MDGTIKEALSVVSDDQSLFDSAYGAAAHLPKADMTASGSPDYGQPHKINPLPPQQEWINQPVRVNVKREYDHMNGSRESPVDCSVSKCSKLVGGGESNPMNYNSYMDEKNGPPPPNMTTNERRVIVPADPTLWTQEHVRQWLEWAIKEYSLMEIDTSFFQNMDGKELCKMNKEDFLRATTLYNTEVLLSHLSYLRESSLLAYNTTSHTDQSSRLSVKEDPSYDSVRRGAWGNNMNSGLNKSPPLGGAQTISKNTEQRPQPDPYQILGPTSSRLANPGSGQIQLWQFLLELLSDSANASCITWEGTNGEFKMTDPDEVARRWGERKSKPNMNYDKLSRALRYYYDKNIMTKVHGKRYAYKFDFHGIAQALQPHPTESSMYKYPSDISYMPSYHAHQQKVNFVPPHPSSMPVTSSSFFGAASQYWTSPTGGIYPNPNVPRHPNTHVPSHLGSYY
Method in brief: (§1)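 A tag-only sample was pooled with DNA-barcoded human transcription factors that had been expressed in yeast as GST fusions and captured on glutathione beads. The pools were incubated for 30 min at room temperature with 200 nmole of a random double-stranded 16-mer DNA library in Tris/NaCl/DTT/glycerol buffer, then washed, crosslinked with 0.1% formaldehyde, proximity-ligated (BsaI/T4 ligase, 1 h, 37 °C), PCR-amplified and sequenced on an Illumina NextSeq500. Binding signal is each hexamer's read frequency for a factor divided by its frequency for the tag-only sample.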

ELK1 = molecular target: T2, ELK1 (Homo sapiens, UniProt P19419 1-428)
T2 sequence: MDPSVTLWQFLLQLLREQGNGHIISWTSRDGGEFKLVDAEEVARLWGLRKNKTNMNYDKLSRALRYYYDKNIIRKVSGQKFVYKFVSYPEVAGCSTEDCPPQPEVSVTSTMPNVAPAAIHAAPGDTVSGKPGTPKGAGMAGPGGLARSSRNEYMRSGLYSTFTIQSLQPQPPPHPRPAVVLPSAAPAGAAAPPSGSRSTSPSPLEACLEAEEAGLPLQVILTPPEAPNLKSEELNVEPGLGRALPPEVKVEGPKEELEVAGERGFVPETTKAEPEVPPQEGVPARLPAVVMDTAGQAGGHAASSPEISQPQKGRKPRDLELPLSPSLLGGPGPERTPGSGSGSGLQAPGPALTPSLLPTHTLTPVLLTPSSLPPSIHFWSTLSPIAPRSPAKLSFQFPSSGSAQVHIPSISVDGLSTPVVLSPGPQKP
Method in brief: as §1

GABPA = molecular target: T3, GABPA (Homo sapiens, UniProt Q06546 1-454)
T3 sequence: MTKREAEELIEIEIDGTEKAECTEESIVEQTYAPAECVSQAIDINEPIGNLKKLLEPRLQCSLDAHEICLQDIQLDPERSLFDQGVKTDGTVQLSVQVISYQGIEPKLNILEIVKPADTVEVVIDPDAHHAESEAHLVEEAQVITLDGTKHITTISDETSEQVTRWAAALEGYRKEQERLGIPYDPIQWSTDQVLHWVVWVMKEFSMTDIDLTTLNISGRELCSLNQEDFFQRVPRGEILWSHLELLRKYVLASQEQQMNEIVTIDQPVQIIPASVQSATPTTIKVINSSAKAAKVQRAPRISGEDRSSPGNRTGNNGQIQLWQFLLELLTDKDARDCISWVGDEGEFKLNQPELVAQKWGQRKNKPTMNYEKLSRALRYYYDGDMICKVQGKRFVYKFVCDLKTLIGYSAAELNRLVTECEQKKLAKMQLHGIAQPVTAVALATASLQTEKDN
Method in brief: as §1

ERG = molecular target: T4, ERG (Homo sapiens, UniProt P11308 1-479)
T4 sequence: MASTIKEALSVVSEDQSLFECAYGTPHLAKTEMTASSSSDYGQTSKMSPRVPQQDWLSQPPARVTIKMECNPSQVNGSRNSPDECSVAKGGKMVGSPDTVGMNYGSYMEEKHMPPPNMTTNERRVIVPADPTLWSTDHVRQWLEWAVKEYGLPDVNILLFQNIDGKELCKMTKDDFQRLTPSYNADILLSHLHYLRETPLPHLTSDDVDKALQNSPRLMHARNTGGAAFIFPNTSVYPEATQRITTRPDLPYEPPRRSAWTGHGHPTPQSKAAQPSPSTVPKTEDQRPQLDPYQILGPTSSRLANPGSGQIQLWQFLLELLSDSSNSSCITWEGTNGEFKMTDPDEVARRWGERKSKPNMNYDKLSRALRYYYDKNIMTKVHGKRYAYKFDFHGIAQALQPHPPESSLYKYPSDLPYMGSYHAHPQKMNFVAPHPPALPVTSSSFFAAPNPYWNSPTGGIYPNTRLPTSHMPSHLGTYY
Method in brief: as §1

ELF1 = ELF1 (Homo sapiens, UniProt P32519 1-619)
Method in brief: as §1

EHF = molecular target: T5, EHF (Homo sapiens, UniProt Q9NZC4 1-300)
T5 sequence: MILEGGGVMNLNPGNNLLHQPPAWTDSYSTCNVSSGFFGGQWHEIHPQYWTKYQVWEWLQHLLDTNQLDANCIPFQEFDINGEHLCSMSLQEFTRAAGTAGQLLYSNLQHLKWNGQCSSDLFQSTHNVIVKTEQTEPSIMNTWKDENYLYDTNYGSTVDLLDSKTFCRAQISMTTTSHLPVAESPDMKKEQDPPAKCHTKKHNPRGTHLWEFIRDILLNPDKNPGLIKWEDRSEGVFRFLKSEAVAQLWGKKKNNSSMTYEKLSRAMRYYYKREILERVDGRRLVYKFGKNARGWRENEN
Method in brief: as §1

SPI1 = SPI1 (Homo sapiens, UniProt P17947 1-270)
Method in brief: as §1

SPIB = SPIB (Homo sapiens, UniProt Q01892 1-262)
Method in brief: as §1

ELK3 = molecular target: T6, ELK3 (Homo sapiens, UniProt P41970 1-407)
T6 sequence: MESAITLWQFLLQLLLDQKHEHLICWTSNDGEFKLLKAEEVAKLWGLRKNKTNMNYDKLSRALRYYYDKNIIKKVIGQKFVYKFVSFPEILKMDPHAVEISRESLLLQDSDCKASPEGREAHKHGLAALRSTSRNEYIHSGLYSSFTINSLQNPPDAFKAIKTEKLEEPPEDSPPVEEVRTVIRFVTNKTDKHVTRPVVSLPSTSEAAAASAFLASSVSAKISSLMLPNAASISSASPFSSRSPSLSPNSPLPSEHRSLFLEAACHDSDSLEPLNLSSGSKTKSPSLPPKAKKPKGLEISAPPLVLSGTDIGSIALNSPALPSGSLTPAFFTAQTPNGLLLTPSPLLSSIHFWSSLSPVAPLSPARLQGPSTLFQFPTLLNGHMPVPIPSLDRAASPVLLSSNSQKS
Method in brief: as §1

Sequence of SPIB (Q01892 whole entry): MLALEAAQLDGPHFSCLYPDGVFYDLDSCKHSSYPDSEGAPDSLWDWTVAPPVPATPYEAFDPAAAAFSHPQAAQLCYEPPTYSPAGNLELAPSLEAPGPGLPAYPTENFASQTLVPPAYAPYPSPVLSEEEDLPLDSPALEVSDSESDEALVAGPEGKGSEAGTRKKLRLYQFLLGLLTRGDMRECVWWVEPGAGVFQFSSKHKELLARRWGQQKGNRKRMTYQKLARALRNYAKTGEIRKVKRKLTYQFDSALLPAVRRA
Sequence of ELF1 (P32519 whole entry): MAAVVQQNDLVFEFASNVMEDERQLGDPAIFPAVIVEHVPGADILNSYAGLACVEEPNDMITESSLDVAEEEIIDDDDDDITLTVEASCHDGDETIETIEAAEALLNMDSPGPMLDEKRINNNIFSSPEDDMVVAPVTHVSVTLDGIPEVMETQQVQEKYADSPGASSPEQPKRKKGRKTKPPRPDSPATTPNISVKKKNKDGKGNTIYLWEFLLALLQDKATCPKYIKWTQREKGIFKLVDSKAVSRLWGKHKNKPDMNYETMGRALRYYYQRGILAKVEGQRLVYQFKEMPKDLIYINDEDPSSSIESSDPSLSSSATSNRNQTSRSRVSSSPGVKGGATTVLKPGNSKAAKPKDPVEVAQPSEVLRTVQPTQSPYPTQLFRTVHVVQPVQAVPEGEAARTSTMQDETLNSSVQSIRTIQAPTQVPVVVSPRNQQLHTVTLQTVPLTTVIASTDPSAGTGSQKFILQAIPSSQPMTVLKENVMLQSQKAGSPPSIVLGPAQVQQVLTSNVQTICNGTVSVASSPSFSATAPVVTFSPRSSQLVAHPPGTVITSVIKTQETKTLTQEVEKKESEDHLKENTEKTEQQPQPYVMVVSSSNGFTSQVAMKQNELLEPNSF

## CCGACG
FLI1
  binding signal: 1.27 fold enrichment (6-mer frequency, TF over GST control)
ELK1
  binding signal: 1.15 fold enrichment (6-mer frequency, TF over GST control)
GABPA
  binding signal: 1.27 fold enrichment (6-mer frequency, TF over GST control)
ERG
  binding signal: 1.2 fold enrichment (6-mer frequency, TF over GST control)
ELF1
  binding signal: 1.28 fold enrichment (6-mer frequency, TF over GST control)
EHF
  binding signal: 1.17 fold enrichment (6-mer frequency, TF over GST control)
SPI1
  binding signal: 1.22 fold enrichment (6-mer frequency, TF over GST control)
SPIB
  binding signal: 1.32 fold enrichment (6-mer frequency, TF over GST control)
ELK3
  binding signal: 1.2 fold enrichment (6-mer frequency, TF over GST control)

## ACACTA
FLI1
  binding signal: 1.11 fold enrichment (6-mer frequency, TF over GST control)
ELK1
  binding signal: 1.17 fold enrichment (6-mer frequency, TF over GST control)
GABPA
  binding signal: 1.13 fold enrichment (6-mer frequency, TF over GST control)
ERG
  binding signal: 1.12 fold enrichment (6-mer frequency, TF over GST control)
ELF1
  binding signal: 1.19 fold enrichment (6-mer frequency, TF over GST control)
EHF
  binding signal: 1.15 fold enrichment (6-mer frequency, TF over GST control)
SPI1
  binding signal: 1.11 fold enrichment (6-mer frequency, TF over GST control)
SPIB
  binding signal: 1.09 fold enrichment (6-mer frequency, TF over GST control)
ELK3
  binding signal: 1.1 fold enrichment (6-mer frequency, TF over GST control)

## ATTCTT
FLI1
  binding signal: 1.48 fold enrichment (6-mer frequency, TF over GST control)
ELK1
  binding signal: 1.44 fold enrichment (6-mer frequency, TF over GST control)
GABPA
  binding signal: 1.49 fold enrichment (6-mer frequency, TF over GST control)
ERG
  binding signal: 1.5 fold enrichment (6-mer frequency, TF over GST control)
ELF1
  binding signal: 1.51 fold enrichment (6-mer frequency, TF over GST control)
EHF
  binding signal: 1.45 fold enrichment (6-mer frequency, TF over GST control)
SPI1
  binding signal: 1.44 fold enrichment (6-mer frequency, TF over GST control)
SPIB
  binding signal: 1.56 fold enrichment (6-mer frequency, TF over GST control)
ELK3
  binding signal: 1.61 fold enrichment (6-mer frequency, TF over GST control)

## ACGGAA
FLI1
  binding signal: 1.66 fold enrichment (6-mer frequency, TF over GST control)
ELK1
  binding signal: 1.69 fold enrichment (6-mer frequency, TF over GST control)
GABPA
  binding signal: 1.58 fold enrichment (6-mer frequency, TF over GST control)
ERG
  binding signal: 1.93 fold enrichment (6-mer frequency, TF over GST control)
ELF1
  binding signal: 1.62 fold enrichment (6-mer frequency, TF over GST control)
EHF
  binding signal: 2 fold enrichment (6-mer frequency, TF over GST control)
SPI1
  binding signal: 2.02 fold enrichment (6-mer frequency, TF over GST control)
SPIB
  binding signal: 1.93 fold enrichment (6-mer frequency, TF over GST control)
ELK3
  binding signal: 1.94 fold enrichment (6-mer frequency, TF over GST control)

## TGTGAC
FLI1
  binding signal: 1.05 fold enrichment (6-mer frequency, TF over GST control)
ELK1
  binding signal: 1.09 fold enrichment (6-mer frequency, TF over GST control)
GABPA
  binding signal: 1.15 fold enrichment (6-mer frequency, TF over GST control)
ERG
  binding signal: 1.08 fold enrichment (6-mer frequency, TF over GST control)
ELF1
  binding signal: 1.16 fold enrichment (6-mer frequency, TF over GST control)
EHF
  binding signal: 1.01 fold enrichment (6-mer frequency, TF over GST control)
SPI1
  binding signal: 1.17 fold enrichment (6-mer frequency, TF over GST control)
SPIB
  binding signal: 1.22 fold enrichment (6-mer frequency, TF over GST control)
ELK3
  binding signal: 1.1 fold enrichment (6-mer frequency, TF over GST control)

## TCTCGC
FLI1
  binding signal: 1.82 fold enrichment (6-mer frequency, TF over GST control)
ELK1
  binding signal: 1.75 fold enrichment (6-mer frequency, TF over GST control)
GABPA
  binding signal: 1.88 fold enrichment (6-mer frequency, TF over GST control)
ERG
  binding signal: 1.72 fold enrichment (6-mer frequency, TF over GST control)
ELF1
  binding signal: 1.77 fold enrichment (6-mer frequency, TF over GST control)
EHF
  binding signal: 1.65 fold enrichment (6-mer frequency, TF over GST control)
SPI1
  binding signal: 1.69 fold enrichment (6-mer frequency, TF over GST control)
SPIB
  binding signal: 1.64 fold enrichment (6-mer frequency, TF over GST control)
ELK3
  binding signal: 1.72 fold enrichment (6-mer frequency, TF over GST control)

## TGCAAT
FLI1
  binding signal: 1.18 fold enrichment (6-mer frequency, TF over GST control)
ELK1
  binding signal: 1.21 fold enrichment (6-mer frequency, TF over GST control)
GABPA
  binding signal: 1.15 fold enrichment (6-mer frequency, TF over GST control)
ERG
  binding signal: 1.09 fold enrichment (6-mer frequency, TF over GST control)
ELF1
  binding signal: 1.18 fold enrichment (6-mer frequency, TF over GST control)
EHF
  binding signal: 1.12 fold enrichment (6-mer frequency, TF over GST control)
SPI1
  binding signal: 1.19 fold enrichment (6-mer frequency, TF over GST control)
SPIB
  binding signal: 1.16 fold enrichment (6-mer frequency, TF over GST control)
ELK3
  binding signal: 1.19 fold enrichment (6-mer frequency, TF over GST control)
